Assay results reported in the OligoGym collection.

What follows are sequences tested against NPC1L1 (assay: pooled miR-30 sensor sort-seq; sequence = guide strand). Settings: shRNA.
Note: reference of the scale not given here.

Sequence	sensor-assay potency score (higher = more potent)
TTGATAGAACCTTCAAAGCTGT	-0.451
TTGGAGAGTGTCATGAGGCTTC	-0.0939
TAAAACACATTGGTGATCGTGT	0.009
TTGTTGGGCAAGAAGTTGCTGA	-0.757
TTGGTGATCGACAGACTCGCTT	0.12
TTGGAGTCCACCATCACTCGGC	0.203
TTGATCTCGTCTTCCAGAGAGC	-1.19
TTATGGAACTGCTCCACCGAGG	-0.788
TTGGGGTCCACCATCTTGCTTT	-0.775
TTGTGATAGGCCATGAACCTGG	-0.611
TTGTGTAAGGCTCACTCTGGGC	-1.01
TTGTCAGCTGTGGAGACTCGGG	-1.23

Each sequence was assayed against NPEPL1 in the same assay as above. Settings: shRNA.

Sequence	sensor-assay potency score (higher = more potent)
TTCATGTCCGCCACAGCTGAGG	-1.03
TTGATTTCCACCGTCTTCCCTG	-0.0975
TTCGCTAAGCACTGCAATGTGG	-0.589
TTGCAAGCATAGGACACGCCAT	-0.766
TAGAGGGGACAGCTGTCCGTGG	-0.837
TCGGTGTTCATCTCATTGCAGG	-1.16
TCGCTCACCAGCATGCACCGGT	-0.443
TCGCAGACCATCACAATGCAGC	-1.2
TTGTCTTTGAAACCCTGCTTGA	-0.575

Each sequence was assayed against NPR1 in the same assay as above. Settings: shRNA.

Sequence	sensor-assay potency score (higher = more potent)
TATAATATGCTGTCTTGGCAAA	-1.35
TTGTAGTTCAGTACAACCCTGA	0.392
TTCTCCAGCTGCATCTTCCTGT	-0.0836
TTTCGTGTCAGCTCAATGCGTT	0.0994
TAGACTCCATTCTTGAGGCTGT	0.414
TCATTGGTGAGTGAGTACCGGA	-1.01
ATACTCGTCCTTGACACCGAAG	-1.26
TTCGGTTCCACATCCGCTGAGT	0.0187
TTAGACTCCATTCTTGAGGCTG	0.316
TTGTCCAGGATGTTGCTGCTGT	-0.0226
TTCCTGTATATGAAGAAGGAGA	-1.29

What follows are sequences tested against NPSR1 in the same assay as above. Settings: shRNA.

Sequence	sensor-assay potency score (higher = more potent)
TAGAGCAGCACAACCTGCAAAT	-0.941
TAGCGCAGCCTCCTGGAGCTGA	-0.612
TGAATCGCCAATTAATATCTGT	-0.0374
TTTTAATCCAAATAGTTCGGAT	-0.423
TTGCTTTTAATCCAAATAGTTC	-1.33
TTTGAGATGAGTCCTCGGTTAT	-1.18
TTTCAGTGCAAGCCACTGGGGA	-0.49
